{"source": "PubChem BioAssay (EPA / NIEHS)", "note": "Records with an inconclusive call do not appear. The source made the active and inactive calls. How the source made its calls: active means hit-call score of the fitted dose curve at least 0.9, where 1 is the maximum; inconclusive means response in the unintended direction; inactive means score below 0.9."}
{"test": "ACEA_ER_80hr: ACEA Biosciences xCELLigence Real-Time Cell Analysis on Estrogen Receptor Agonism for Proliferation (AID 2282667)", "settings": "T47D proliferation, impedance (xCELLigence), 80 h", "method_in_brief": "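Cell-growth kinetics were measured by impedance in T47D cells treated continuously with compound (top 100 uM final, 1:4 steps, 8 points). Activity at 80 h was scored as signal gain over the DMSO baseline.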"}
{"smiles": "CCC(=O)OC(C)(C)C1CC=C(C)CC1", "note": "(configuration not stated)", "outcome": "inactive"}
{"smiles": "O=C(O)C(F)(F)OC(F)(F)C(F)(F)OC(F)(F)C(F)(F)C(F)(F)C(F)(F)F", "outcome": "inactive"}
{"smiles": "CCCCCCCCCCCCOC(C)=O", "outcome": "inactive"}
{"smiles": "CC1=CC[C@@H](C(C)(C)O)CC1", "outcome": "inactive"}
{"smiles": "c1ccc(Sc2ccccc2)cc1", "outcome": "inactive"}
{"smiles": "CCOCC(C)O", "note": "(configuration not stated)", "outcome": "inactive"}
{"smiles": "CC(=O)CCc1ccc(O)cc1", "outcome": "inactive"}
{"smiles": "CCCCCCCCCOS(=O)(=O)O", "outcome": "inactive"}
{"smiles": "CCO[Si](CC)(OCC)OCC", "outcome": "inactive"}
{"smiles": "O=c1cc(-c2ccc(O)cc2)oc2cc(O)cc(O)c12", "AC50": "1330 nM (active)"}
{"smiles": "Brc1cc(Br)cc(Br)c1", "outcome": "inactive"}
{"smiles": "CC(C)COC(=O)c1ccccc1O", "outcome": "inactive"}
{"smiles": "CCCO", "outcome": "inactive"}
{"smiles": "C[C@H](CCC(=O)O)[C@H]1CC[C@H]2[C@@H]3CC[C@@H]4C[C@H](O)CC[C@]4(C)[C@H]3CC[C@]12C", "outcome": "inactive"}
{"smiles": "C=CCS(=O)(=O)O", "outcome": "inactive"}
{"smiles": "CC(C)OB(OC(C)C)OC(C)C", "outcome": "inactive"}
{"smiles": "C=CCCCCCCCCC(=O)OCC", "outcome": "inactive"}
{"smiles": "ClCCOCCOCCCl", "outcome": "inactive"}
{"smiles": "CN(C)C(=O)Nc1ccccc1", "outcome": "inactive"}
{"smiles": "CCCCCCCCCCCCCCCCCC(=O)OCCCCCCCCCCCCCC(C)C", "outcome": "inactive"}
{"smiles": "CCCCCC(=O)O[C@]1(C(C)=O)CC[C@H]2[C@@H]3CCC4=CC(=O)CC[C@]4(C)[C@H]3CC[C@@]21C", "AC50": "5.01 nM (active)"}
{"smiles": "CC(CO)(CO)[N+](=O)[O-]", "outcome": "inactive"}
{"smiles": "COC(=O)C(C)Oc1ccc(Oc2ncc(C(F)(F)F)cc2Cl)cc1", "note": "(configuration not stated)", "outcome": "inactive"}
{"smiles": "CC(=O)OC(C)(C)C1CC=C(C)CC1", "note": "(configuration not stated)", "outcome": "inactive"}
{"smiles": "CCCCCCC(C)O", "note": "(configuration not stated)", "outcome": "inactive"}
{"smiles": "CC1=CC(O)CC(C)(C)C1", "note": "(configuration not stated)", "outcome": "inactive"}
{"smiles": "C=C(C)C(=O)OCCC(F)(F)C(F)(F)C(F)(F)C(F)(F)C(F)(F)C(F)(F)C(F)(F)C(F)(F)F", "outcome": "inactive"}
{"smiles": "NCCCOCCOCCOCCCN", "AC50": "10200 nM (active)"}
{"smiles": "CCCCC(CC)COC(=O)COc1ccc(Cl)cc1C", "note": "(configuration not stated)", "outcome": "inactive"}
{"smiles": "OCCN1CCOCC1", "outcome": "inactive"}
{"smiles": "CC(=O)c1ccc(O)cc1", "outcome": "inactive"}
{"smiles": "CCCOC(=O)CC", "outcome": "inactive"}
{"smiles": "CCCCC(CC)COCCO", "note": "(configuration not stated)", "outcome": "inactive"}
{"smiles": "NS(=O)(=O)c1cc(C(=O)O)c(NCc2ccco2)cc1Cl", "outcome": "inactive"}
{"smiles": "CCC(CC)CO", "outcome": "inactive"}
{"smiles": "Cc1cc(N)n(-c2ccccc2)n1", "outcome": "inactive"}
{"smiles": "O=C(OCc1ccccc1)c1ccccc1O", "outcome": "inactive"}
